Sampled rows, rich in hits. Any-hit rate of the full collection: about 3.1%.
Rin1-Abl PPI inh – inhibitors of human Rin1-Abl protein interaction | P00519+Q13671 | TR-FRET Rin1/Abl binding, biochemical | inhibition, % at 7.35 µM | 0.4% of 360,000 active; in the data active means inhibition above about 5%, passing the limit was not always enough
Neddylation inh – blocks human cullin neddylation; calls only at 25 µM; 0.58% of 360,000 active; TR-FRET cullin neddylation, biochemical; AID 651699; in the data active means inhibition above about 36%
proKLK7 act – activates the human kallikrein-7 zymogen; purified proKLK7, EDANS-DABCYL substrate fluorescence; 100% is mature enzyme control, 0% vehicle; activation, % at 7 µM; 0.9% of 370,000 active; P49862;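 active means activation above the mean of all tested compounds plus 3 SD, computed per campaign excluding outliers beyond control limits, cut at about 13% in these data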
MBD2 DNA inh – MBD2-methylated oligo binding inhibition; Q9UBB5; TR-FRET, MBD2 binding to methylated oligonucleotide; inhibition, % at 4.4 µM; 0.31% of 370,000 active; in the data active means inhibition above about 13%
LEDGF integ inh – blocks HIV-1 LEDGF/p75-dependent DNA integration | TR-FRET IN-LEDGF/p75 DNA integration, Eu/Cy5 | inhibition, % at 3.7 µM | 0.64% of 370,000 active;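 active means inhibition above the screen-wide mean plus 3 SD, cut at about 13% in these data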;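 further: signal is the Cy5 over europium emission ratio at 671 and 618 nm; 0% = plate median of compound wells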
UHRF1 MBD2 ctr – blocks human UHRF1 binding to methylated DNA | Q96T88 | UHRF1 binding to methylated oligo, TR-FRET | inhibition, % at 4.4 µM | 0.75% of 370,000 active; in the data active means inhibition above about 21%;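 further: UHRF1 SRA domain binding a hemimethylated CpG hairpin DNA probe; 0% = median of test compound wells and 100% = reference inhibitor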
Target sequence (Q96T88 whole entry, looked up, the tested form may be a part): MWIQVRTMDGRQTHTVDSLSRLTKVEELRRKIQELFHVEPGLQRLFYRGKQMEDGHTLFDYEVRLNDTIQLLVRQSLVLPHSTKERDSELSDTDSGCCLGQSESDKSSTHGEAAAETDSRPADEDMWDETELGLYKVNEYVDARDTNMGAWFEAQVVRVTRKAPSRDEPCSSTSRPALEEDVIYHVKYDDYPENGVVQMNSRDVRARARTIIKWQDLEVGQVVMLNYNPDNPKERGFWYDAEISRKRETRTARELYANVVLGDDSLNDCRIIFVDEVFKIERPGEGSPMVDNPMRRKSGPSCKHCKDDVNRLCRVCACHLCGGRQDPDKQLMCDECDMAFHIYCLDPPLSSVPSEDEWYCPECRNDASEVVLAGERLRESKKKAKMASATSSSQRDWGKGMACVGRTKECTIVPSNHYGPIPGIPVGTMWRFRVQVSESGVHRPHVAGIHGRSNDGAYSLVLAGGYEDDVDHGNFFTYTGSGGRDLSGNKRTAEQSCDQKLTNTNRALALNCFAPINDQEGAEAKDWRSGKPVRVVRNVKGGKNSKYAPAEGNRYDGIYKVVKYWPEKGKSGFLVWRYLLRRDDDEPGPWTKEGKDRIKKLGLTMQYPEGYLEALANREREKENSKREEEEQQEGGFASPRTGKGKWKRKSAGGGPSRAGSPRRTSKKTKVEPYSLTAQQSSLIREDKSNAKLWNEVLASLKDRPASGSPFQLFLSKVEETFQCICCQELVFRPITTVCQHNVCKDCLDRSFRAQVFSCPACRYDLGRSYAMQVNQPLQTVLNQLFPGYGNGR
proKLK7 act conf – proKLK7 activation, confirmation. 68% of 3,200 active. activation, % at 7 µM. shares compounds with proKLK7 act. purified proKLK7, EDANS-DABCYL substrate fluorescence; scaled: vehicle 0, mature enzyme 100;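 active means activation, as change over the incubation, above the mean of all tested compounds plus 3 SD, cut at about 13% in these data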
EDANS interfere – fluorescence interference counter-screen for KLK7 activators | shares compounds with proKLK7 act | EDANS-DABCYL substrate fluorescence interference, no enzyme, 4 h; solvent 0%, active enzyme control 100% | activation, % at 7 µM | 80% of 3,200 active;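 active means activation above the all-compound mean plus 3 SD, ignoring values outside control-based bounds, cut at about 4.8% in these data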;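 further: value is the 4 h activation minus the activation read at time zero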
K7 EDANS ctr – EDANS fluorescence interference in dose response, no enzyme | shares compounds with proKLK7 act | EDANS-DABCYL peptide fluorescence interference | EC50, µM | 20% of 250 active | AID 720493;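 active means compounds that raise the fluorescence signal in this interference counterscreen, with EC50 at or below 10 µM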;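 further: intact quenched peptide substrate alone read at 355 nm excitation and 520 nm emission; signal is fluorescence gain from T0 to T4 after four hours at room temperature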
Numbers without * were called inactive; i = inactive; . = not tested or not shown.

SMILES	Rin1-Abl PPI inh	Neddylation inh	proKLK7 act	MBD2 DNA inh	LEDGF integ inh	UHRF1 MBD2 ctr	proKLK7 act conf	EDANS interfere	others
CC[C@]12c3[nH]c4cc(-c5ccco5)ccc4c3CCN1C(=O)[C@@H](CC(=O)NCCN1CCOCC1)C[C@@H]2C(=O)N1CCN(C(=O)c2ccco2)CC1	-0.5	.	88.3*	-5.2	2.3	-0.3	63.7*	86.1*
CC[C@]12c3[nH]c4ccc(Cl)cc4c3CCN1C(=O)[C@@H](CC(=O)NC(C)(C)C)C[C@@H]2C(=O)N1CCN(C(=O)c2ccco2)CC1	3.5	i	-0.1	2.7	-2.4	-0.2	.	.
COc1cc(OC)c2c(C)cc(=O)oc2c1	-3.5	.	32.4*	4.0	-1.7	-4.4	37.7*	48.0*
CN(C(=O)c1cccc(NC(=O)C2CCN(C(=O)OC(C)(C)C)CC2)c1)C1CCCCC1	5.8	i	-0.2	-4.3	-1.3	-3.6	.	.
COc1cc(OC)c2ccc(=O)oc2c1	-1.8	.	89.9*	0.7	-0.4	-4.5	49.2*	61.1*
COCCNC(=O)C1(C)CCCN(C(=O)c2ccco2)C1 (configuration not stated)	3.2	i	-0.3	-1.4	-2.2	-0.4	.	.
COc1cc2c(cc1OC)CN(Cc1cc(=O)n3cc(C)ccc3n1)CC2	-0.3	.	32.7*	-4.6	-1.6	-4.5	28.9*	33.3*
C=CCN(CC=C)c1nc2ccccc2nc1C(C#N)C(=O)OCCOC (configuration not stated)	-1.5	.	43.1*	-2.5	3.2	-3.8	19.6*	18.2*
CCN(CC)CCN1C(=O)c2ccccc2NC1c1ccc(F)cc1 (configuration not stated)	-5.4	.	91.5*	-2.2	-2.1	-0.7	37.0*	34.5*
CCN(CC)Cc1c(O)ccc2c(=O)c(Oc3ccccc3OC)coc12	-1.3	.	14.8*	-1.6	-2.9	0.7	43.8*	33.4*	K7 EDANS ctr=8.57*
CCOC(=O)Nc1nnc(-c2ccccc2OC)s1	0.3	i	-15.3	2.3	-3.1	0.4	.	.
COc1ccccc1-c1nnc(SC2CCc3ccccc3NC2=O)s1 (configuration not stated)	-12.8	i	12.9*	-4.9	0.1	-0.9	-4.0	6.3*
CN(C)C(CNC(=O)c1cc(-c2ccco2)nc2ccccc12)c1ccccc1 (configuration not stated)	-3.5	.	31.1*	0.7	10.8	3.5	0.7	1.1
CCOc1ccc2nc(N3CCOCC3)nc(C)c2c1	-3.5	.	21.3*	-2.1	2.0	2.9	-20.7	-31.9
Cc1ccc(-c2cc(C(=O)O)c3sc(N4CCCCC4)nc3n2)cc1	-4.4	.	24.5*	4.0	-7.7	6.4	18.8*	22.7*
COc1ccc(/C=C(/CC(=O)NCc2ccc(Cl)cc2)c2nc3ccccc3s2)cc1	2.1	i	28.0*	-7.3	-0.1	-1.4	68.3*	57.4*	K7 EDANS ctr=2.42*
COc1cc(C2NC(=O)C(C#N)=C(Nc3cccc(C)c3)S2)ccc1O (configuration not stated)	1.0	i	-0.2	1.3	-3.5	0.8	.	.
O=C(COc1ccc(/C=N/NC(=O)c2ccncc2)cc1)Nc1ccccc1	1.0	i	26.8*	3.1	-0.3	-2.1	-21.6	-15.4
CC1=C(C(=O)Nc2ccccn2)C(c2cccnc2)n2nnnc2N1 (configuration not stated)	3.9	i	20.9*	-1.4	2.9	0.3	5.3	5.8*
COc1ccc(OC)c(S(=O)(=O)N2CCC(c3cn4ccccc4n3)CC2)c1	.	.	1.5	0.0	-0.6	5.1	.	.
Cc1ccccc1C(=O)NC(=S)NC1CCSC1=O (configuration not stated)	-1.2	i	-0.6	-1.7	-3.6	-1.9	.	.
CC(Nc1ccc2c(c1)OCCO2)C(=O)Nc1ccc2c(c1)OCO2 (configuration not stated)	2.4	i	48.9*	6.7	-3.0	3.9	39.4*	51.8*
CCCCc1cc(=O)oc2cc(C)cc(OCC(=O)N3CCC(C(=O)O)CC3)c12	-1.2	.	17.1*	-3.0	0.4	-2.8	25.2*	18.2*	K7 EDANS ctr=>69.5

Screens deposited in PubChem by several laboratories.
